Results published in PubChem BioAssay (NCATS).
Results filed as inconclusive are left out. Unmarked numbers belong to inactive results. Calls of active or inactive are those of the source. The call rests on the fitted dose curve; in most records, active means well fitted cell-killing curve with a large enough effect; inconclusive means small, poorly fitted or top-dose-only effect; inactive means flat fitted curve, though single readings scatter.

test: Cellular viability qHTS for adrenocortical cancer (ACC) cell line NCI-H295R (AID 1963990); conditions: CellTiter-Glo ATP luminescence, 48 h; series mostly up to 46.1 µM; activity change, negative = viability loss: at the top concentration; further: nearly all actives have a fitted effect of over 60% in size;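 on activity change, negative = viability loss: 0% = DMSO only wells and -100% = full killing with cytotoxic reference compound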
In short: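 CellTiter-Glo ATP luminescence, read 48 h after compound addition, measured viability of NCI-H295R adrenocortical cells grown serum-free with ITS. Final concentrations spanned up to 46 uM. Data normalized to DMSO and doxorubicin, fitted for IC50 and maximal response.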

SMILES | Potency | activity change, negative = viability loss [%]
COc1ccc([C@@H]2Sc3ccccc3NC(=O)[C@@H]2O)cc1 | 23.1 µM (active) | –
CC(C)=CCC1C(=O)N(c2ccccc2)N(c2ccccc2)C1=O | 20.6 µM (active) | –
NC(=S)N/N=C/c1ncccc1N | – | -1.6
NC(=O)n1c(O)c(C(=O)c2cccs2)c2cc(Cl)ccc21 | 9.2 µM (active) | –
O=C1Nc2ccccc2C1(c1ccc(O)cc1)c1ccc(O)cc1 | – | 0.0188
O=C(CCCN1CCN(c2ccccn2)CC1)c1ccc(F)cc1 | – | 3.03
CC(C)NC[C@@H](O)COc1cccc2ccccc12 | – | -7.01
CCc1cc(Nc2nccc(-c3c(-c4ccc(OC)c(C(=O)Nc5c(F)cccc5F)c4)nc4ccccn34)n2)c(OC)cc1N1CCC(N2CCN(S(C)(=O)=O)CC2)CC1 | – | -15.4
Nc1n[n+]([O-])c2ccccc2[n+]1[O-] | 17.8 µM (active) | –
CCn1c(=O)c2c(nc(/C=C/c3ccc(OC)c(OC)c3)n2C)n(CC)c1=O | – | -8.7
CCCOC(C(=O)OC1CCN(C)CC1)(c1ccccc1)c1ccccc1 | 23.1 µM (active) | –
